Most compounds without a hit are left out; they make up all but 21% or so of the library.
Pf growth 96h = Primary qHTS for delayed death inhibitors of the malarial parasite plastid, 96 hour incubation | P. falciparum luciferase reporter growth, 96 h | Potency, µM (doses to about 28.7 µM), actives largely listed as inhibitors | 6.9% of 320,000 active
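P. falciparum expressing integrated firefly luciferase, in erythrocytes at 2% hematocrit, 0.05% parasitemia, incubated with compounds 96 h at 37 C, 5% CO2. Growth inhibition read as loss of luminescence; two-generation exposure targets delayed-death apicoplast inhibitors.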
Shiga toxin inh = A qHTS for Small Molecule Inhibitors of Shiga Toxin; 9.2% of 290,000 active; inhibition, % at 38.7 µM; Vero cells, Shiga toxin protein synthesis inhibition reporter; AID 2315, 2010; in the data active means inhibition mostly above about 28%, no sharp cut-off; inactive means mostly below about 43%
CHX counter = Cycloheximide Counterscreen for Small Molecule Inhibitors of Shiga Toxin | cell reporter, cycloheximide protein synthesis inhibition counterscreen | max response, % | 12% of 300,000 active | AID 2314, 2010; in the data active means max response mostly above about 13%, no sharp cut-off; inactive means mostly below about 14%; further: read at 38.3 µM for the half of the compounds with a filed dose
NS1 inh = qHTS Assay for Inhibitors of Influenza NS1 Protein Function; Potency, µM (doses to about 46.1 µM); 0.4% of 270,000 active; AID 2326, 2010; calls by dose curve; further: actives are rising curves; nearly all actives have a fitted effect of over 50% in size
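Growth recovery, yeast-based: influenza A NS1 expressed in S. cerevisiae causes slow growth, and suppressors are detected by OD600. The parent strain without NS1 is used as positive control.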
Pf growth 48h = Primary qHTS for delayed death inhibitors of the malarial parasite plastid, 48 hour incubation. P. falciparum luciferase growth in erythrocytes, 48 h. Potency, µM (series often up to 28.7 µM), usual class: inhibitors. 5.9% of 310,000 active. AID 504832, 2011
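Compounds are pin-transferred into medium, infected erythrocytes (2% hematocrit, 0.1% parasitemia final) are added, and plates sit one parasite generation at 37 C in 5% CO2. Detection reagent is then added and luminescence measured.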
Of the large screens only hits and unclear results are named; the others gave an inactive call. Unless noted, the call rests on the fitted dose curve; in most records, active means well fitted inhibition curve with a large enough effect; inconclusive means small, poorly fitted or top-dose-only effect, or another doubt; inactive means no such curve, though single readings can be large or run the other way.

CCOC(=O)N1CCC(NC(=O)c2cc(C(=O)Nc3cccc(C(F)(F)F)c3)ccc2CO)CC1	Pf growth 96h 2.3µM (no result: NS1 inh)
O=C(NN=C1CCCC1)c1ccc([N+](=O)[O-])cc1	none (no result: NS1 inh)
CCC1Oc2ccc(C)cc2N(CC(=O)N(Cc2ccc(C)o2)C2CC(C)(C)NC(C)(C)C2)C1=O (configuration not stated)	Pf growth 96h inconclusive, Pf growth 48h inconclusive
Cc1ccccc1N=C/C=C1/C=C(c2ccccc2)OC(C)(C)O1	Pf growth 96h inconclusive, Pf growth 48h inconclusive
N#C/C(=C\c1c[nH]c2ccccc12)c1nnc2n1CCCCC2	Pf growth 96h inconclusive
Cc1nc(COc2ccccc2Cl)sc1-c1ccnc(N)n1	Shiga toxin inh 49, CHX counter 19
O=C(NCCc1ccccc1)C1CCCN(C(=O)Nc2ccc(F)cc2)C1 (configuration not stated)	none
COc1ccccc1N1C(=O)Cc2ccccc2C1=O	Pf growth 48h inconclusive
CCN(C(=O)/C=C/c1ccccc1)C1CCCCC1	Pf growth 96h 13µM, CHX counter 6.9
COC(=O)c1cc(CSc2nc3ccccc3[nH]2)oc1C	Shiga toxin inh 36.2, CHX counter 32.3 (no result: Pf growth 48h)
CN(Cc1ccccc1)C(=O)COC(=O)C1CCN(S(=O)(=O)c2ccc(Cl)c(C(F)(F)F)c2)CC1	Pf growth 96h inconclusive (no result: Shiga toxin inh, CHX counter, NS1 inh)
Cc1ccc(NC(=O)[C@H](NC(=O)[C@@H]2Cc3ccccc3CN2)c2ccccc2)cc1	Pf growth 96h inconclusive, Shiga toxin inh 44.7, CHX counter 25.2
Cc1ccc(OC(=O)CCNC(=O)c2ccccc2Cl)c(Br)c1	none (no result: Shiga toxin inh, CHX counter, NS1 inh)
CCN(c1ccccc1)S(=O)(=O)c1ccc(Cl)c(NC(=O)CN2CCCCCC2)c1	Pf growth 96h inconclusive, Pf growth 48h 5.9µM
COC(=O)C1=C(CSc2nncn2C)NC(=O)NC1c1ccc(F)cc1 (configuration not stated)	none
COC(=O)c1cc(NC(=O)CC2SC(=Nc3ccccc3)N(CCc3c[nH]c4ccccc34)C2=O)cc(C(=O)OC)c1 (configuration not stated)	Pf growth 96h 1.7µM, Pf growth 48h 13µM
CCCCc1nc2cc(C(=O)N3CCCCC3C(=O)OC)ccc2o1 (configuration not stated)	Pf growth 96h inconclusive, Shiga toxin inh 57, CHX counter 39
O=C(CSc1ccc(-c2cccs2)nn1)N1CCCCCC1	Pf growth 96h inconclusive, Shiga toxin inh 44.1, CHX counter 20.0
Cc1ccc(C2(C)NC(=O)N(CC(=O)Nc3ccc(S(=O)(=O)Nc4nccs4)cc3)C2=O)cc1 (configuration not stated)	none (no result: Shiga toxin inh, CHX counter, NS1 inh)
Cc1ccc(-c2nc(-c3ccccc3)no2)c(Cl)c1	none (no result: Pf growth 48h)
CN1C=CC(=CC=C2C=CC(=O)C=C2)C=C1	Pf growth 96h 1.9µM, Pf growth 48h 4.7µM
N#Cc1c(NC(=O)CSc2ncnc3c2cnn3-c2ccccc2Cl)sc2c1CCCC2	none
COC(=O)c1cccc(NC(=O)c2ccc3c(c2)C(=O)N(Cc2cccnc2)C3=O)c1	Pf growth 96h inconclusive
CCOC(=O)/C(N=Nc1c(C)n(C)n(-c2ccccc2)c1=O)=C(\C)O	none
COc1ccc(C(=O)Nc2ccc3ccccc3c2)cc1	none
NCCc1cnc(-c2cccc(C(F)(F)F)c2)[nH]1	none (no result: Pf growth 96h, NS1 inh, Pf growth 48h)
COc1ccc(CN2CCc3ccccc3C2)cc1Br	Pf growth 48h inconclusive
CNCCC=C1c2ccccc2CCc2ccccc21	Pf growth 96h 9.53µM, Pf growth 48h 10.7µM
Nc1ncnc2c1ncn2[C@@H]1O[C@H](COS(=O)(=O)O)[C@@H](O)[C@H]1O	Pf growth 96h inconclusive, Pf growth 48h 13µM (no result: Shiga toxin inh, CHX counter, NS1 inh)
O=S(=O)(Oc1ccccc1/C=N/n1cnnc1)c1ccccc1	Pf growth 96h 12µM
Cc1ccc(Nc2nc(-c3ccc(S(=O)(=O)N4CCCC4)cc3)cs2)cc1C	Pf growth 96h 1.65µM, NS1 inh inconclusive, Pf growth 48h 1.85µM
COc1cccc(C2=NOC(C(=O)Nc3ccccc3SC)C2)c1 (configuration not stated)	none
COc1ccccc1NC(=O)Cn1cc(C(=O)C2CC2)c2ccccc21	Pf growth 48h inconclusive
CC1=CC(c2ccccc2)=Nc2ccc(C)cc2N1	Shiga toxin inh 43, CHX counter 57
CCOc1ccc(NC(=O)N2CCc3ccccc3C2)cc1	Pf growth 96h inconclusive, Shiga toxin inh 58, CHX counter 48
CN(C)N1C(=O)CC(NNC(=O)c2ccncc2)C1=O (configuration not stated)	none
COc1ccccc1NS(=O)(=O)c1ccc(NC(=O)CCNC(=O)c2ccco2)cc1	Pf growth 96h 8.28µM, Pf growth 48h inconclusive
O=[N+]([O-])c1ccc(Nc2ccccc2)c2nonc12	none
Cc1ccc(SCC(=O)c2cc(C)c(O)c(C)c2)cc1	Pf growth 96h inconclusive, Shiga toxin inh 50, CHX counter 17, Pf growth 48h inconclusive
Fc1ccccc1-c1nc(-c2ccncc2)no1	Shiga toxin inh 41, CHX counter 24
COc1ccccc1-c1nnc(SCC(=O)NC2CCS(=O)(=O)C2)n1CCc1ccccc1 (configuration not stated)	none
COc1cc(Cl)c(C)cc1NC(=S)NN	Pf growth 96h inconclusive, Pf growth 48h inconclusive
COc1ccc(-c2noc(-c3ccccc3C(=O)NCC3CCCO3)n2)cc1 (configuration not stated)	CHX counter 19.1
CC(=O)Nc1ccc(NC(=O)C(C)OC(=O)c2cc(S(=O)(=O)N3CCOCC3)ccc2Cl)cc1 (configuration not stated)	none (no result: Shiga toxin inh, CHX counter, NS1 inh)
c1ccc(CSc2ccc(-c3ccccn3)nn2)nc1	Shiga toxin inh 97.7, CHX counter 47.8 (no result: NS1 inh)
OCCNc1nc(N2CCCCC2)nc2ccccc12	Pf growth 48h inconclusive
CCOC(=O)/C(=N\Nc1ncnc2ccccc12)c1ccc(OC)cc1	CHX counter 27
C#CCOCCOCCOCCNc1nc(N2CCN(C(=O)CCCCCCCCCCNC(=O)[C@@H](CCC(=O)O)n3cc(CCCCCN)nn3)CC2)nc(N2CCN(C(=O)CCCCCCCCCCNC(=O)[C@H](CO)n3cc(CCCCCN)nn3)CC2)n1	Pf growth 96h 5.9µM, Pf growth 48h 2.1µM (no result: Shiga toxin inh, CHX counter, NS1 inh)
Cc1ccccc1OCC(=O)N/N=C/c1ccc2c(c1)OCCO2	Pf growth 96h 2.6µM, CHX counter 31
O=C(O)c1ccc(NC(=S)NC(=O)c2ccc3ccccc3c2)cc1	none
COc1cccc(NC(=O)Nc2ccc3c(c2)OCO3)c1	Shiga toxin inh 77.1, CHX counter 39.6
O=C(Nc1ccon1)Nc1ccccc1C(F)(F)F	none
COc1ccc(-c2cc(C(=O)NCc3cccnc3)no2)cc1	Pf growth 96h inconclusive, Shiga toxin inh 73.0, CHX counter 43.2
COc1cccc(NC(=O)c2ccc(NCCCN3CC(C)CC(C)C3)c([N+](=O)[O-])c2)c1 (configuration not stated)	Pf growth 96h 3.7µM, Pf growth 48h inconclusive (no result: NS1 inh)
Cc1cc(/C=C2\C(=N)N3N=C(CC(=O)N4CCOCC4)SC3=NC2=O)c(C)n1-c1ccccc1	Pf growth 96h inconclusive, Pf growth 48h inconclusive
COC(=O)c1ccc2c(=O)n(CC3CCCO3)c(SCC(=O)Nc3ccccc3OC)nc2c1 (configuration not stated)	Pf growth 48h inconclusive
Cc1nn(Cc2ccccc2)c(C)c1NC(=O)CSc1n[nH]c(C)c1[N+](=O)[O-]	Pf growth 48h inconclusive
N#Cc1ccc(Oc2ccc(-c3nc4ccccc4nc3-c3ccccc3)cc2)cc1C#N	Pf growth 96h 3.7µM
Cc1nc(C)c(C(=O)N/N=C/c2cc(Br)ccc2O)s1	Pf growth 96h 5.2µM, Pf growth 48h 2.3µM
